High-throughput results as filed in PubChem.
G6PDH counter – L. mesenteroides G6PDH inhibition counter-screen; Purified L. mesenteroides G6PDH, diaphorase/resazurin coupled fluorescence, 45 min; inhibition, % at 5 µM; actives 0.12% (n = 200,000); AID 1020; in the data active = inhibition above about 50%
p97 ATPase inh – human p97 ATPase inhibition. actives 0.42% (n = 220,000). AID 1481. P55072. recombinant p97 ATPase, Kinase-Glo ATP luminescence, 3 h. inhibition, % at 8 µM; in the data active = inhibition above about 15%
Target sequence (P55072 whole entry, looked up): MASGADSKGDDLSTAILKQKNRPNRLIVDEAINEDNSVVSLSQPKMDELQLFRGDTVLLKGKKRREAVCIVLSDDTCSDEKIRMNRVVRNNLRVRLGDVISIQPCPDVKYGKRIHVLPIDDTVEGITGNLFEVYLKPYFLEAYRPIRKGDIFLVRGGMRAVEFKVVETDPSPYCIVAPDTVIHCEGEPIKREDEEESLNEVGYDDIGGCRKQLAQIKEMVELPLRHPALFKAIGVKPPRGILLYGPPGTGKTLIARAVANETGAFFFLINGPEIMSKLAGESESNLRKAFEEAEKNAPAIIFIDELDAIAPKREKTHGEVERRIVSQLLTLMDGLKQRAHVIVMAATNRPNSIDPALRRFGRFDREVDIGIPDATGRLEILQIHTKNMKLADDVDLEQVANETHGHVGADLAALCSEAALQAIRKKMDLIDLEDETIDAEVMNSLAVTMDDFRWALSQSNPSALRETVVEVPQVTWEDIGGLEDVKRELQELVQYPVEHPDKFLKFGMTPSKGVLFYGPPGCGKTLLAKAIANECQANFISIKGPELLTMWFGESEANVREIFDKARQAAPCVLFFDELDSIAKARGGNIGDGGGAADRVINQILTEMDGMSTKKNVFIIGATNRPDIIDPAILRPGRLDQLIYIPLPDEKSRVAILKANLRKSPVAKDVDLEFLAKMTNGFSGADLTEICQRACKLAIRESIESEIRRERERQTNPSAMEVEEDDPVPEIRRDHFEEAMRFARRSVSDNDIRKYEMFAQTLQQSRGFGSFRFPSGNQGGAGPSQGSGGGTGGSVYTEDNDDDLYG
M18AAP inhibitor – PfM18AAP enzyme inhibition. recombinant PfM18AAP, H-Glu-NHMec fluorogenic cleavage. inhibition, % at 7.35 µM. actives 1.2% (n = 290,000);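 active = inhibition above the campaign mean inhibition over all tested compounds plus 3 SD, cut at about 28% in these data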
HDAC3 inhib – blocks human histone deacetylase 3; O15379; recombinant HDAC3, fluorogenic peptide/trypsin coupled, fluorescence; inhibition, % at 8.3 µM; actives 0.15% (n = 320,000); AID 2718; in the data active = inhibition above about 26%, passing the limit was not always enough; inconclusive = no clear call, values can overlap the other calls
UBC9 SUMO inh – SUMOylation inhibition; actives 0.36% (n = 290,000); inhibition, % at 35 µM; HTRF SUMOylation assay, SAE1/SAE2 + UBC9, in vitro; in the data active = inhibition above about 50%, passing the limit was not always enough; inconclusive = no clear call, values can overlap the other calls
PHOSPHO1 block – inhibitors of human PHOSPHO1 phosphatase | AID 1565 | inhibition, % at 13.3 µM | actives 1.1% (n = 290,000) | recombinant PHOSPHO1, absorbance phosphatase assay; in the data active = inhibition above about 60%
A number is an active result; i = inactive; ? = inconclusive; nt = no result shown. A selection: hits, their analogues and other compounds. The true share with any hit is near 2.5%.

SMILES	G6PDH counter	p97 ATPase inh	M18AAP inhibitor	HDAC3 inhib	UBC9 SUMO inh	PHOSPHO1 block
Cc1ccc(NC(=S)NNC(=O)c2cn(C)nc2C)cc1	i	i	i	i	i	89
COC(=O)c1ccccc1OCCN1CCCCCC1	i	i	i	i	i	i
O=C(Cn1nnc(-c2cccs2)n1)NCc1ccco1	i	i	i	i	i	64
CS(=O)(=O)n1nc(OC(=O)c2cccs2)cc1N	i	i	i	93	i	i
CCN(CC)C(=O)c1sc2nc(N3CCOCC3)c3c(c2c1N)CCCC3	i	i	i	i	i	80
CCn1c2ccccc2c(=O)c2ccccc21	i	i	i	i	i	i
Cc1nn(CCC(=O)NNC(=S)Nc2ccc(Cl)cc2)c(C)c1[N+](=O)[O-]	i	i	i	i	i	i
CCn1c(SCC(=O)Nc2cccc(OC)c2)nc2c(c1=O)SCC2	nt	nt	nt	i	nt	nt
CCC(=O)n1nc(-c2cccnc2)nc1NCc1ccc(OC)cc1	i	i	i	i	i	i
Cc1cc(C)nc(SCc2ccc(Cl)cc2)n1	nt	nt	i	i	i	i
O=C(OCC(=O)c1ccc[nH]1)c1ccc(F)c(S(=O)(=O)N2CCOCC2)c1	nt	nt	nt	i	nt	nt
O=C(CN1CCN(Cc2ccccc2)CC1)c1c[nH]c2ccccc12	i	i	i	i	i	80
c1ccc2c(c1)nnn2Cc1nnc2sc(-c3ccncc3)nn12	i	i	i	i	i	79
Cc1nc(SCC(=O)O)n[nH]1	nt	i	i	i	i	i
Clc1ccc(CNc2ccc(CNc3ncn[nH]3)cc2)cc1	i	i	37	i	i	i
Cc1ccc2[nH]c(=O)c(C(c3nnnn3CC3CCCO3)N3CCc4ccccc4C3)cc2c1 (configuration not stated)	i	i	i	i	i	i
COCCNC(=S)NC1CC2CCCC(C1)N2Cc1cccs1 (configuration not stated)	i	i	i	i	i	i
CCc1ccccc1NC(=O)C1CCN(S(=O)(=O)c2ccc3c(c2)N(C(C)=O)CCO3)CC1	nt	nt	i	?	i	i
O=C(NCC(=O)N1CCN(S(=O)(=O)c2ccccc2F)CC1)c1ccc(Br)o1	nt	nt	i	i	i	i
CC(Sc1nc(N)c(NC(=O)c2ccc(Br)o2)c(=O)[nH]1)C(=O)O (configuration not stated)	nt	nt	i	i	i	i
Cc1cc(C)cc(NC(=O)Cn2ncn3c(cc4ccccc43)c2=O)c1	i	i	i	i	i	i
CC1CCN(c2nc3ccc(C(=O)NCCCN4CCCCC4C)cc3s2)CC1 (configuration not stated)	nt	nt	i	i	i	i
COC(=O)Nc1sc2c(c1C(=O)NC1CC1)CCCCCC2	i	i	i	i	i	88
O=C(O)COc1ccc(/C=N/NC(=O)c2ccc(-c3csc(Nc4ccc(Cl)cc4)n3)cc2)cc1	nt	i	i	nt	86	i
CCOC(=O)NC(N(O)c1cccc(Cl)c1)C(Cl)(Cl)Cl (configuration not stated)	nt	i	31	i	i	i
SMILES	G6PDH counter	p97 ATPase inh	M18AAP inhibitor	HDAC3 inhib	UBC9 SUMO inh	PHOSPHO1 block
c1ccc(Cc2nnc3sc(-c4ccccn4)nn23)cc1	i	i	i	i	i	66
CCCCn1c(CNC(=O)CCC)nc2ccccc21	i	i	i	i	i	i
Cc1cc(NC(=O)CSc2nnc(-c3cccnc3)n2N)no1	i	i	i	nt	i	74
O=S(=O)(Nc1ncn[nH]1)c1ccc(Cl)cc1	i	i	59	i	i	i
Cc1nc2ccccc2n1CC(=O)c1ccc(O)c(O)c1	nt	nt	nt	i	nt	nt
Nc1cc(=O)[nH]c(SCC(=O)Nc2ncc(C(F)(F)F)cc2Cl)n1	i	i	i	i	i	i
CCCc1c(C(=O)N/N=C/c2cccc3ccccc23)nnn1-c1nonc1N	nt	nt	i	i	i	62
C/C(=N\S(=O)(=O)c1ccc(C)cc1)Nc1cc(C(C)C)c(O)cc1C	i	i	29	i	i	i
O=C(CSc1n[nH]c(-c2ccccc2Br)n1)NC(=O)NCc1ccco1	i	i	i	i	i	i
O=C(CN1CCN(S(=O)(=O)c2ccc(F)c(Cl)c2)CC1)N1CCNC1=O	nt	nt	nt	i	nt	nt
COc1cc(/C=N/n2c(-c3ccccc3)n[nH]c2=S)ccc1O	nt	i	i	i	i	103
Cc1cc(-c2n[nH]c(=S)o2)c(C)n1-c1ccccc1	i	i	i	i	i	101.4
CC(Oc1cccc(Cl)c1)c1ccnc2nc(/N=C/N(C)C)nn12 (configuration not stated)	i	i	i	i	i	i
COC(=O)c1ccc(CO/N=C/c2cccc([N+](=O)[O-])c2)cc1	nt	nt	i	i	i	i
COc1cc(CNc2ccc3c(c2)CCC3)cc(OC)c1O	i	i	38	i	i	i
CCCCC[C@@H]1C=C(C(=O)O)[C@H](c2ccc(OC)c(OC)c2)N1S(=O)(=O)c1ccc(C)cc1	nt	nt	nt	i	nt	nt
O=C(NCc1ccc(F)cc1)c1ccc(CNc2c(N3CCOCC3)c(=O)c2=O)cc1	nt	i	i	i	i	61
COC(=O)c1ccc(NC(=O)C2CCN(C(=O)c3cc(OC)c(OC)c(OC)c3)CC2)cc1	i	i	i	i	i	106
O=C(Cc1ccc(Cl)cc1)N1CCN(c2ccccc2)CC1	nt	nt	i	nt	i	i
O=C(Nc1nccs1)C(Br)C(Br)c1ccccc1 (configuration not stated)	nt	nt	31	i	i	i
O=C(c1ccc(Cl)cc1)c1oc2ccccc2c1CS(=O)c1ccc(Cl)cc1 (configuration not stated)	i	i	i	i	i	107.0
C=CC[C@H](CC(=O)N(CCO)Cc1ccccc1)C(=O)N[C@H](COC(=O)[C@@H](CC=C)Cc1ccc(F)cc1)Cc1ccccc1	nt	nt	nt	33	nt	nt
COc1cccc(/C=N/NC(=O)C(=O)N/N=C/c2cccc(OC)c2O)c1O	i	i	i	nt	71	i
COc1ccccc1CNC(=O)Cn1cc(Br)ccc1=O	nt	nt	i	i	i	i
Cc1ccc(N2CC(O)(c3cccs3)[N+]3=C2CCCC3)cc1 (configuration not stated)	i	i	i	i	i	61
SMILES	G6PDH counter	p97 ATPase inh	M18AAP inhibitor	HDAC3 inhib	UBC9 SUMO inh	PHOSPHO1 block
COc1ccccc1OCC(=O)Nn1c(=S)[nH]c2ncccc2c1=O	i	i	i	i	i	i
Cc1cc2cc(C(c3nnnn3C3CCCC3)N(Cc3cccnc3)Cc3ccco3)c(=O)[nH]c2cc1C (configuration not stated)	i	i	i	i	i	83
Clc1ccc(CNc2ccc(CNc3ncn[nH]3)cc2)c(Cl)c1	nt	i	28	i	i	i
C(=N\Nc1ccccn1)/c1c[nH]c2ccccc12	nt	i	i	i	i	i
COCCn1c(SCC(=O)NC2CCCC2)nnc1C(C)C	nt	nt	i	i	i	i
O=C1NC(c2ccc(Br)cc2)=N/C1=C/c1ccco1	i	i	i	i	50.6	i
NC(=O)CSc1ncc(-c2ccccc2)[nH]1	i	i	i	i	i	73.8
